Experimental findings from PubChem BioAssay (NCI) are described below.

About 83,000 compounds went through this panel and 20% of them were active in at least one assay; those are over-represented in the sample as a whole.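 A percent growth of 40 corresponds to 60% growth inhibition; 0 means no net growth; -100 means all cells died. Active threshold: below 10.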 Values without a mark were called inactive. Active and inactive are the calls of the source.

Test systems include BT-549 breast; MDA-MB-435 melanoma; SW-620 colon; MCF7 breast; HCT-116 colon; HCC-2998 colon; KM12 colon.
Experiment in all cases: NCI-60 one-dose screen, 48 h (100 = growth as untreated, 0 = no growth, -100 = all killed)
Holding throughout (settings): 10 µM unless noted

Take `Cc1c(C(=O)Nc2nc(-c3ccccc3)cs2)nnn1-c1ccccc1Br`: the growth in the assay with BT-549 breast was 35.5% [50 µM]; with MDA-MB-435 melanoma, 20.1% [50 µM]; in the assay on SW-620 colon it was 61% [50 µM]; with MCF7 breast it was 19% [50 µM]; in the assay on HCT-116 colon, 32.6% [50 µM]; in the assay with HCC-2998 colon, 72.7% [50 µM]. Besides, in the assay on KM12 colon, the growth is 36.3% [50 µM].
For the compound `COc1cc(-c2nc(SC(C)C)nc(Nc3cccc(C)c3)c2C#N)cc(OC)c1OC`, the growth was 107% in the assay with BT-549 breast; 107% with MDA-MB-435 melanoma; 109% with SW-620 colon; 98.1% in the assay with MCF7 breast; 115% with HCT-116 colon; 116% with HCC-2998 colon. For the same compound, the growth in the assay on KM12 colon was 110%.
`Nc1cccc2c(=S)c3ccccc3[nH]c12`: the growth with BT-549 breast was 102%; with MDA-MB-435 melanoma, 106%; in the assay with SW-620 colon, 92.6%; in the assay on MCF7 breast, 85.6%; in the assay with HCT-116 colon, 93.4%; in the assay with HCC-2998 colon it was 106%. Moreover, the growth with KM12 colon is 102%.
With `COc1ccc(/C=C(\C#N)c2cc3ccccc3n2C)cc1`, the growth is 51.2% in the assay on BT-549 breast; -49.1% (active) with MDA-MB-435 melanoma; 20% in the assay on SW-620 colon; 15.4% in the assay on MCF7 breast; 18.2% in the assay on HCT-116 colon; 24.8% with HCC-2998 colon. For the same compound, the growth with KM12 colon was 16.8%.
Consider `NC(=O)c1cc(I)ccc1NC(=O)COc1ccccc1`, for which the growth with BT-549 breast is 69.3%; in the assay on MDA-MB-435 melanoma, -56% (active); in the assay on SW-620 colon, 23.5%; in the assay on MCF7 breast it was 17.7%; in the assay with HCT-116 colon, 19%; in the assay with HCC-2998 colon, 13.9%. Further, the growth in the assay with KM12 colon was 19.9%.
For the compound `Cc1ccccc1-n1nnc(C(=O)Nc2nc(-c3ccccc3)c(-c3ccccc3)s2)c1C`, the growth with BT-549 breast is 89.7% [50 µM]; with MDA-MB-435 melanoma, 82.7% [50 µM]; with SW-620 colon, 87.3% [50 µM]; in the assay with MCF7 breast, 72.2% [50 µM]; in the assay with HCT-116 colon it was 62.6% [50 µM]; in the assay with HCC-2998 colon, 99.1% [50 µM]. Also, in the assay with KM12 colon, the growth is 81.4% [50 µM].
As for `Cn1c2ccc(Cl)cc2c2nn(C(=O)c3ccccc3)c(=O)nc21`, the growth in the assay on BT-549 breast was 122%; in the assay with MDA-MB-435 melanoma, 111%; in the assay with SW-620 colon, 99.3%; in the assay on MCF7 breast, 94.7%; in the assay with HCT-116 colon it was 104%; in the assay on HCC-2998 colon, 111%. Besides, the growth in the assay on KM12 colon was 106%.
For `Cn1c2ccccc2c2nn(C(=O)c3ccccc3)c(=O)nc21`, the growth in the assay with BT-549 breast is 114%; in the assay with MDA-MB-435 melanoma, 105%; in the assay on SW-620 colon, 100%; in the assay with MCF7 breast, 101%; with HCT-116 colon, 109%; with HCC-2998 colon, 107%. For the same compound, the growth in the assay on KM12 colon is 106%.
Turning to `COc1ccc(NC(=O)COc2ccccc2)c(C(N)=O)c1`, the growth was 55.9% in the assay on BT-549 breast; -70% (active) in the assay on MDA-MB-435 melanoma; 27.1% in the assay on SW-620 colon; 23.8% in the assay with MCF7 breast; 25.9% with HCT-116 colon; 46.5% in the assay with HCC-2998 colon. Further, the growth in the assay with KM12 colon is 25.2%.
As for `O=C(c1ccccc1)C(Br)C(Br)c1cccc([N+](=O)[O-])c1` (centres undefined), the growth with BT-549 breast is 74.8%; in the assay on MDA-MB-435 melanoma, 22.5%; with SW-620 colon it was -100% (active); in the assay with MCF7 breast, 24.8%; in the assay on HCT-116 colon, -91% (active); with HCC-2998 colon, 89.5%. For the same compound, the growth in the assay with KM12 colon was 33.7%.
For the compound `Cn1c2ccccc2c2nn(Cc3ccccc3)c(=O)nc21`, the growth in the assay on BT-549 breast was 110%; in the assay on MDA-MB-435 melanoma it was 112%; in the assay with SW-620 colon, 99.3%; in the assay on MCF7 breast it was 95.1%; in the assay with HCT-116 colon, 109%; in the assay on HCC-2998 colon it was 114%. The growth in the assay on KM12 colon was 104%.
For the compound `COc1cc(/C=N/NC(=O)c2cnn3c2NC(c2ccccc2)C3)ccc1OC1CCCC1` (centres undefined), the growth is 16.8% in the assay with BT-549 breast; 0.812% (active) in the assay on MDA-MB-435 melanoma; 18.3% with SW-620 colon; 16.8% with MCF7 breast; 18.9% in the assay with HCT-116 colon; 63.8% in the assay with HCC-2998 colon. In addition, in the assay with KM12 colon, the growth was 18.1%.
With `c1ccc(-c2n(Cc3ccc4ccccc4n3)c3ccccc3[n+]2Cc2ccc3ccccc3n2)cc1`, the growth in the assay with BT-549 breast is -0.501% (active); in the assay with MDA-MB-435 melanoma it was -12.7% (active); in the assay with SW-620 colon, 2.87% (active); in the assay on MCF7 breast it was 1.36% (active); with HCT-116 colon it was 5.91% (active); in the assay on HCC-2998 colon, -3.47% (active). In addition, in the assay on KM12 colon, the growth was -61.2% (active).
Consider `CCC(C)Oc1cc(/C=N/NC(=O)c2cnn3c2NC(c2ccccc2)C3)ccc1OC` (centres undefined), for which the growth with BT-549 breast is 40.7%; with MDA-MB-435 melanoma, 0.38% (active); in the assay with SW-620 colon, 27.3%; in the assay with MCF7 breast, 18.5%; in the assay with HCT-116 colon it was 22%; in the assay with HCC-2998 colon, 72.3%. The growth with KM12 colon was 20.2%.
With `CCN(CC)c1ccc2c(c1)OS(=O)(=O)N=C2`, the growth in the assay on BT-549 breast was 95.7%; with MDA-MB-435 melanoma, 101%; with SW-620 colon, 103%; in the assay on MCF7 breast, 94.7%; in the assay with HCT-116 colon, 99.5%; with HCC-2998 colon, 114%. In addition, the growth in the assay with KM12 colon was 113%.
Turning to `Cc1ccccc1-c1cc(-c2ccc(Br)s2)[nH]c(=O)c1C#N`, the growth in the assay with BT-549 breast was 105%; in the assay on MDA-MB-435 melanoma, 103%; with SW-620 colon it was 108%; with MCF7 breast, 92.3%; in the assay with HCT-116 colon it was 93.3%; in the assay with HCC-2998 colon, 104%. The growth in the assay with KM12 colon is 105%.
As for `CCOC(=O)c1[nH]c2cc(Cl)ccc2c1[C@@H](C(=O)NC(C)(C)C)N(CC)C(=O)CCCCC#Cc1cccc2c1CN(C1CCC(=O)NC1=O)C2=O` (some centres undefined), the growth was 3.98% (active) with BT-549 breast; 18.1% in the assay on MDA-MB-435 melanoma; 22.2% in the assay on SW-620 colon; 12.5% in the assay with MCF7 breast; 24.6% with HCT-116 colon; 6.54% (active) in the assay with HCC-2998 colon. Further, the growth with KM12 colon is 10.3%.
